Reference: PubChem BioAssay
Results with a measured potency or affinity are listed apart. Inconclusive results are not listed. A number with no mark means an inactive call. Unless noted, no rule for the calls is given here.

Test: inhibitors of CMV-promoter luciferase reporter, dose response, counter-screen for Pax8 inhibitor project, cell-based, HEK293, luminescence, dry powder (AID 743020;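 active = signal-lowering compounds whose fitted half-maximal concentration is at or below twice the top tested dose in every run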;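 also: HEK293 cells stably expressing the CMV luciferase reporter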)
Details: SteadyGlo luminescence, 24 h; series mostly up to 35 µM; activity change, negative = inhibition: at the top concentration

SMILES | activity change, negative = inhibition
COc1ccc(-c2ccc([C@@H]3[C@@H](CO)N4CCCCN(C(=O)Cc5ccccc5)C[C@H]34)cc2)cc1 | 4.75%
CC(=O)OC(C)(C)/C=C/C(=O)C(C)(O)C1[C@H](O)C[C@@]2(C)C3CC=C4C(CC[C@@H](O)C4(C)C)[C@]3(CO)C(=O)C[C@]12C (some centres not stated) | 7.12%
C[C@]12CCC3C(CCC4=CC(O)CC[C@@]43/C=N/O)C1(O)CCC2C1=CC(=O)OC1 (some centres not stated) | 1.84%
CC1CC(C)(O)CC(C(O)CC2CC(=O)NC(=O)C2)C1=O (configuration not stated) | 8.15%
CCC(c1nnnn1Cc1ccccc1)N1CCC(n2c(=O)[nH]c3ccccc32)CC1 (configuration not stated) | -12.5%
CCCCN=C[C@]12CCC(O)CC1(O)CCC1[C@@H]2CC[C@]2(C)[C@H](C3C=CC(=O)O3)CCC12O (some centres not stated) | 2.86%
O=c1[nH]c2ccccc2n1C1CCN(C(c2cccs2)c2nnnn2-c2ccc3c(c2)OCCO3)CC1 (configuration not stated) | 8.26%
CN(C)CC(C(=O)Cc1ccccc1)c1ccccc1 (configuration not stated) | 10.1%
CCC(C)C1NC(=O)C(NC(=O)C(CC(C)C)N(C)C(=O)C2CCCN2C(=O)C(C)O)C(C)OC(=O)C(Cc2ccc(OC)cc2)N(C)C(=O)C2CCCN2C(=O)C(CC(C)C)NC(=O)[C@H](C)C(=O)[C@H](C(C)C)OC(=O)CC1O (some centres not stated) | 9.1%
CCC(C)(O)C(=O)OC1C(=O)OC2CC3C(C)=CC(=O)C(O)C3(C)C3C4(O)OCC23C1C(C)C4O (configuration not stated) | 5%
Cc1ccc(C(=O)N[C@@H](C)CN2C3=NC[C@@H](Cc4ccccc4)N3C[C@H]2Cc2ccc(O)cc2)cc1Br | -10.4%
NC(=S)c1cn(C2OC(CO)C(O)C2O)c2ncnc(N)c12 (configuration not stated) | 0.466%
O=C(Cc1ccccn1)N1CCCCN2[C@@H](CO)[C@@H](c3ccc(-c4ccc(F)cc4)cc3)[C@@H]2C1 | 0.293%

Test: non-specific cell cytotoxicity, dose response, cytotoxicity control for PAX8 inhibitor project, plate reader, dry powder samples (AID 743021)
Details: cell line, non-specific cytotoxicity counter-screen; series mostly up to 35 µM; activity change, negative = cytotoxicity: at the top concentration

SMILES | activity change, negative = cytotoxicity
CC(=O)OC1CC(OC2C(O)CC(OC3C(O)CC(OC4CCC5(C)C(CCC6C5CCC5(C)C(C7=CC(=O)OC7)C(O)CC65O)C4)OC3C)OC2C)OC(C)C1OC1OC(CO)C(O)C(O)C1O (configuration not stated) | 7.71%
CC12CCC(O)CC1CCC1C2CCC2(C)C(C3=CC(=O)OC3)CCC12O (configuration not stated) | -34.6% [at 16 µM]
C=Cc1cc(OC)c2c(c1)c(=O)oc1c2cc(OC)c2c(O)ccc(C3OC(C)C(O)C(C)(O)C3O)c21 (configuration not stated) | 9.18%
CC(=O)OC(C)(C)/C=C/C(=O)C(C)(O)C1[C@H](O)C[C@@]2(C)C3CC=C4C(CC[C@@H](O)C4(C)C)[C@]3(CO)C(=O)C[C@]12C (some centres not stated) | 15.7%
CC1CC(C)(O)CC(C(O)CC2CC(=O)NC(=O)C2)C1=O (configuration not stated) | 20.4%
CC1OC(OC2C=C3CCC4C(CCC5(C)C(c6ccc(=O)oc6)CCC45O)C3(C)CC2)C(O)C(OC2OC(CO)C(O)C(O)C2O)C1O (configuration not stated) | -7.16%
COc1ccc(C[C@H]2NC[C@H](O)[C@H]2OC(C)=O)cc1 | 42%
CCCCCCCCCCCCn1ccc(=N)cc1 | 30.7%
N#Cc1ccc2nc(-c3ccc(CN4CCC(n5c(=O)[nH]c6ccccc65)CC4)cc3)c(-c3ccccc3)nc2c1 | -10.9%
COC(=O)C1=C(c2ccc(F)cc2OCc2ccccc2)C[C@@H]2CC[C@H]1N2C(=O)NCc1ccc(C(F)(F)F)cc1 | -16.1%
C[C@@H]1O[C@@H](O[C@@H]2C=C3CC[C@@H]4C(CC[C@]5(C)[C@@H](c6ccc(=O)oc6)CC[C@]45O)[C@@]3(C)CC2)[C@H](O)[C@H](O)[C@H]1O (some centres not stated) | 1.63%
CC(C)(O)/C=C/C(=O)C(C)(O)C1C(O)CC2(C)C3CC=C4C(C=C(O)C(=O)C4(C)C)C3(C)C(=O)CC12C (configuration not stated) | 51.6%
N#CC(C#N)=NNc1ccc(-n2ccc(C(F)(F)F)n2)cc1 | 22%
C[C@]12CC[C@H]3[C@@H](CC[C@]4(O)C[C@@H](O)CC[C@]34C=O)[C@@]1(O)CC[C@@H]2C1=CC(=O)OC1 | 21.6%
CN(C)CC(C(=O)Cc1ccccc1)c1ccccc1 (configuration not stated) | 30.9%
CCC(C)C1NC(=O)C(NC(=O)C(CC(C)C)N(C)C(=O)C2CCCN2C(=O)C(C)O)C(C)OC(=O)C(Cc2ccc(OC)cc2)N(C)C(=O)C2CCCN2C(=O)C(CC(C)C)NC(=O)[C@H](C)C(=O)[C@H](C(C)C)OC(=O)CC1O (some centres not stated) | 19%
CCC(C)(O)C(=O)OC1C(=O)OC2CC3C(C)=CC(=O)C(O)C3(C)C3C4(O)OCC23C1C(C)C4O (configuration not stated) | 42.6%
CC(N)C(=O)NC1C2C(=C(O)CC(O)C2O)C(=O)OC1(C)C(Cl)Cl (configuration not stated) | -0.552%
Cc1ccc(C(=O)N[C@@H](C)CN2C3=NC[C@@H](Cc4ccccc4)N3C[C@H]2Cc2ccc(O)cc2)cc1Br | -0.218%
